Laboratory results from PubChem BioAssay (NCI).
This is part of a sample that, as a whole, favours compounds with a hit. Of some 83,000 tested, about 20% had one in any assay.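 Testing used 96-well plates and a 48-hour single-concentration exposure. Example: -40 means 40% of the starting cells died.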 Active and inactive are the calls of the source. How the source made its calls: active means growth percent below 10; inactive means the rest.

The molecules below were run on SNB-19 CNS (assay: NCI-60 one-dose screen, 48 h (100 = growth as untreated, 0 = no growth, -100 = all killed)). Settings: 10 µM.
With `O=C(Nc1cccc(-n2cc(-c3ccncc3)c(-c3ccc(O)c(Cl)c3)n2)c1)c1cc(C(F)(F)F)cc(C(F)(F)F)c1` the growth was 88.4% (inactive). With `CCCC#CCN(CC)CC` the growth was 100% (inactive). `Cc1ccc(S(=O)(=O)OCCN(CCOS(=O)(=O)c2ccc(C)cc2)c2c[nH]c(=O)[nH]c2=O)cc1` was tested, and the growth was 100% (inactive). With `CCOC(=O)C(NC(=O)C(Cl)Cl)C(O)c1ccccc1` (stereo not drawn) the growth was 101% (inactive).

These molecules were tested on U251 CNS in the same assay as above. Settings: 10 µM.
For `CCCCCCCNc1nc(C=O)ncc1-c1ccc(C(F)(F)F)cc1`, the growth was 86.1% (inactive). With `CCCCCCN1CCN(Cc2ccc(N(CC)CC)cc2)C(=O)C1=O` the growth was 17.1% (inactive). With `O=C(Nc1cccc(-n2cc(-c3ccncc3)c(-c3ccc(O)c(Cl)c3)n2)c1)Nc1ccc(Cl)c(Cl)c1` the growth was -70.9% (active). With `S=C1SCC(c2ccccc2)S1` (stereo not drawn) the growth was 95.5% (inactive). With `COc1cccc(C(=O)Nc2ccc(CN3CCc4nc5cc(OC)c(OC)cc5cc43)cc2)c1` the growth was 33.9% (inactive). With `COc1ccc(-c2nn(-c3cccc(NC(=O)c4cc(C(F)(F)F)cc(C(F)(F)F)c4)c3)cc2-c2ccncc2)cc1Cl` the growth was 54.7% (inactive). For `O=C(Nc1ccccc1)Nc1cccc(-n2cc(-c3ccncc3)c(-c3ccc(O)c(Cl)c3)n2)c1`, the growth was -9.56% (active). With `N#CCCN1C/C(=C/c2ccc(Cl)cc2)C(=O)/C(=C/c2ccc(Cl)cc2)C1` the growth was -95.3% (active). With `COc1ccc(-c2nn(-c3cccc(NC(=O)c4cccc(C(F)(F)F)c4)c3)cc2-c2ccncc2)cc1Cl` the growth was -3.25% (active). For `COc1ccc([N+](=O)[O-])c(C(=O)O)c1`, the growth was 101% (inactive). For `CN(C)CCN=c1nc2c(c(N)n1-c1ccccc1)c(=S)n(-c1ccccc1)c(=S)n2-c1ccccc1`, the growth was 2.1% (active). For `O=C(Nc1cccc(-n2cc(-c3ccncc3)c(-c3ccc(O)c(Cl)c3)n2)c1)c1cccc(C(F)(F)F)c1`, the growth was -27.9% (active). For `COc1cccc(NC(=O)c2sc3nc4c(cc3c2N)C(O)CCC4)c1` (stereo not drawn), the growth was 10.6% (inactive). In the case of `O=S(=O)(NCCCNc1nccc(-c2c(-c3ccc(F)cc3)nc3sccn23)n1)c1ccc2ccccc2c1`, the growth is reported as 27.4% (inactive). With `COc1ccc(-c2nn(-c3cccc(NC(=O)Nc4cccc(C(F)(F)F)c4)c3)cc2-c2ccncc2)cc1Cl` the growth was -25.2% (active). For `COc1ccc(-c2nn(-c3cccc(NC(=O)c4ccc(Cl)c(Cl)c4)c3)cc2-c2ccncc2)cc1Cl`, the growth was 64% (inactive). `Cc1c(Cl)cccc1NC(=O)c1sc2nc3c(cc2c1N)C(=O)CCC3` was tested, and the growth was 7.51% (active). With `COc1cc(/C=C/C(=O)c2ccc(Cl)cc2)ccc1OS(=O)(=O)c1ccc(C)cc1` the growth was 83.7% (inactive). For `O=C(N/N=C/c1cc2ccccc2c2ccccc12)c1cc(O)c(O)c(O)c1`, the growth was 20.3% (inactive). For `COc1ccc(-c2nn(-c3cccc(NC(=O)c4ccc(N5CCOCC5)c(C(F)(F)F)c4)c3)cc2-c2ccncc2)cc1Cl`, the growth was 23.6% (inactive). For `COc1ccc(-c2cc(/C=C/C(=O)c3cc(OC)c(OC)c(OC)c3)[nH]n2)cc1OC`, the growth was -77.6% (active). In the case of `CC1=C(N2CCOCC2)C(N2CCOCC2)=C(C)C(=O)C1=O`, the growth is reported as 101% (inactive). For `Cc1ccc(C)c(C(O)(c2cc(C)ccc2C)C2(O)CCCCC2)c1`, the growth was 90.1% (inactive). With `COc1ccc(-c2nn(-c3cccc(NC(=O)c4ccc5c(c4)OCCO5)c3)cc2-c2ccncc2)cc1Cl` the growth was -9.64% (active). `Cc1ncc(-c2ccoc2)c(NC2CCCCCC2)n1` was tested, and the growth was 93.5% (inactive). In the case of `O=S(=O)(NCCNc1nccc(-c2c(-c3ccc(F)cc3)nc3sccn23)n1)c1ccc2ccccc2c1`, the growth is reported as 71% (inactive). In the case of `COc1ccc2c(c1)nc(N)c1c3cccnc3cn21`, the growth is reported as 12.7% (inactive). For `O=C(Nc1cccc(-n2cc(-c3ccncc3)c(-c3ccc(O)c(Cl)c3)n2)c1)c1ccc(Cl)c(Cl)c1`, the growth was 11% (inactive). With `CCN1CCCC1CNC(=O)c1ncc(-c2ccc(C(F)(F)F)cc2)c(NC2CCCCCC2)n1` (stereo not drawn) the growth was 52.7% (inactive). With `Clc1ccc(-c2cn(-c3ccccc3)c(-c3ccccc3)n2)c(Cl)c1` the growth was -100% (active). For `CCCCCCCCCCCCCCCC(=O)OC1[C@@H](OC(=O)CCCCCCCCCCCCCCC)[C@@H](C(=O)N[C@@H](CCCCN)C(=O)OC)O[C@H]1n1cnc2c(=O)[nH]c(NC(=O)C(C)C)nc21` (stereo partly drawn), the growth was 90.2% (inactive). With `O=c1oc2cc(OS(=O)(=O)c3ccccc3)ccc2c2c1CCCCC2` the growth was 34.4% (inactive). `O=C1Nc2ccccc2C1=NC1CCCCC1` was tested, and the growth was 101% (inactive). With `O=C(Nc1cccc(-n2cc(-c3ccncc3)c(-c3ccc(O)c(Cl)c3)n2)c1)c1ccc(N2CCOCC2)c(C(F)(F)F)c1` the growth was -13% (active). In the case of `O=C(Nc1ccc(OS(=O)(=O)c2ccccc2)cc1)C12CC3CC(CC(C3)C1)C2`, the growth is reported as 34.6% (inactive). In the case of `O=C(Nc1cccc(-n2cc(-c3ccncc3)c(-c3ccc(O)c(Cl)c3)n2)c1)c1cc(C(F)(F)F)cc(C(F)(F)F)c1`, the growth is reported as 33.1% (inactive). With `CCCC#CCN(CC)CC` the growth was 91.2% (inactive). For `Cc1ccc(S(=O)(=O)OCCN(CCOS(=O)(=O)c2ccc(C)cc2)c2c[nH]c(=O)[nH]c2=O)cc1`, the growth was 95% (inactive). In the case of `CCOC(=O)C(NC(=O)C(Cl)Cl)C(O)c1ccccc1` (stereo not drawn), the growth is reported as 101% (inactive).
